# Test results from PubChem BioAssay.
# Calls of active or inactive are those of the source.
# How the values were obtained:
# Albumin (Bos taurus) = Albumin (Bos taurus) (UniProt P02769); test: compounds binding labelled BSA control protein – biochemical, small-molecule microarray, Alexa647 label, 635/667 nm fluorescence, artefact control for SMM control protein annotation, profiling panel (AID 1118); settings: BSA-A647 binding, fluorescence 635 nm, higher = more signal;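 also: score merges 667 nm emission intensity and signal-to-noise per printed compound spot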
# [1] = probe aXIP binding to arrayed compounds – biochemical, NeuroSMM set, 635/667 nm fluorescence, primary screen (AID 1119); settings: small-molecule microarray, higher = more signal, called active from +8 up or from −8 down;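 also: probe is the protein aXip251-270 applied at 1 µg/mL to compound-printed slides; binding of probe to printed compounds measured as 667 nm fluorescence plus signal to noise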
# [2] = probe aNOTCH3 binding on compound microarray – biochemical, small-molecule microarray, 635/667 nm fluorescence, primary screen (AID 1120); settings: higher = more signal;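 also: probe is a biotin-tagged antibody raised against NOTCH3 rather than NOTCH3 protein; score merges spot fluorescence near 667 nm with spot signal to noise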
# [3] = probe aNOTCH2 binding on compound microarray – biochemical, small-molecule microarray, 635/667 nm fluorescence, primary screen (AID 1121); settings: higher = more signal;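 also: score merges feature fluorescence read at 667 nm with its signal to noise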
# [4] = target: Carbonic anhydrase 2 (Homo sapiens) (UniProt P00918); test: compounds binding carbonic anhydrase 2 – biochemical, small-molecule microarray, Alexa647-labelled CAII, profiling panel (AID 1122); settings: CAII-A647 binding fluorescence, higher = more signal
# [5] = COS7 lysate on small-molecule microarray, probe aHis, 635 nm (AID 1123); settings: COS7 cell lysate, fluorescence, higher = more signal;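 also: z-score combines 667nm fluorescence intensity with signal-to-noise per printed compound spot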
# [6] = probe aLAP1 signal on lysate-treated microarray – cell lysate, small-molecule microarray, COS7 lysate, primary screen (AID 1124); settings: probe aLAP1, fluorescence, higher = more signal;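 also: lysate comes from COS7 cells expressing LAP1 and is applied at 0.3 µg/mL; score merges spot fluorescence near 667 nm with signal-to-noise over triplicate slides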
# Sam68 (KHDRBS1) = test: compounds binding KHDRBS1 protein – biochemical, small-molecule microarray, 635 nm fluorescence, primary screen (AID 1125); settings: higher = more signal;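 also: score merges 667 nm channel intensity with signal to noise over triplicate slides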
# [7] = tested on: Chordin-like protein 2 (CHRDL2); test: compounds binding chordin-like 2 – biochemical, small-molecule microarray, 635 nm fluorescence, primary screen (AID 1126); settings: fluorescence 635 nm, higher = more signal;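 also: printed compound slides probed with Chrdl2 protein at 4 µg/mL for 1 h at 4 C; score merges 667 nm emission intensity with signal to noise over three replicate slides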
# [8] = target: Concanavalin-A (Canavalia ensiformis) (UniProt P02866); test: compounds binding concanavalin A lectin – biochemical, small-molecule microarray, Alexa647 label, 635 nm, artefact control for SMM control protein annotation, primary screen (AID 1127); settings: ConA-A647 binding fluorescence, higher = more signal;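 also: z combines 667 nm emission intensity with signal-to-noise across three replicate slides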
# [9] = compounds binding Alexa647 anti-His antibody – biochemical, small-molecule microarray, 635 nm fluorescence, artefact control for SMM control protein annotation, primary screen (AID 1128); settings: higher = more signal;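 also: score merges feature fluorescence with signal-to-noise for each printed compound spot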
# [10] = tested on: Human papillomavirus type 1a E7 protein (residues 1-88); test: HPV1a E7 small-molecule binders, primary screen, biochemical, small-molecule microarray, residues 1-88, 635 nm (AID 1129); settings: small-molecule microarray binding, fluorescence 635 nm; higher = more signal
# [11] = target: Focal adhesion kinase 1 (Homo sapiens) (UniProt Q05397); test: PTK2 protein binding on printed compound slides – biochemical, small-molecule microarray, 635/667 nm fluorescence, BSA, DTT, primary screen (AID 1130); settings: 635 nm fluorescence, higher = more signal;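 also: composite of spot emission at 667 nm and signal to noise over triplicate slides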
# [12] = tested on: Fibrinogen (Alexa647-labelled); test: Alexa647-fibrinogen binding to printed small molecules – biochemical, small-molecule microarray, 635/667 nm fluorescence, artefact control for SMM control-protein annotation, profiling panel (AID 1131); settings: fibrinogen-A647 binding fluorescence, higher = more signal;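 also: z-score merges 667 nm fluorescence with per-spot signal-to-noise over triplicate slides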
# [13] = target: Follistatin (Homo sapiens) (UniProt P19883); test: FST protein binding to printed compounds – biochemical, small-molecule microarray, 635/667 nm fluorescence, primary screen (AID 1132); settings: 635 nm fluorescence, higher = more signal
# [14] = target: Fibroblast growth factor 2 (Homo sapiens) (UniProt P09038); test: basic fibroblast growth factor binding to printed compounds – biochemical, small-molecule microarray, 635/667 nm fluorescence, primary screen (AID 1133); settings: FGF2, fluorescence 635/667, higher = more signal
# [15] = JC-1 mitochondrial potential readout, lung cancer cells – cell-based, A549, JC-1 fluorescence, basal, 24 h, 100 nL, profiling panel (AID 1138); settings: higher = more signal;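 also: A549 lung adenocarcinoma cells under basal conditions with no added stimulus; test concentration not given here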
# Lefty1 = Lefty1 protein binding to printed compounds – biochemical, small-molecule microarray, 635/667 nm fluorescence, primary screen (AID 1139); settings: fluorescence 635/667, higher = more signal
# [16] = tested on: wheat germ agglutinin (Triticum aestivum), Alexa647-labelled; test: Alexa647-WGA lectin binding to printed small molecules – biochemical, small-molecule microarray, 635/667 nm fluorescence, artefact control for SMM control-protein annotation, profiling panel (AID 1140); settings: WGA-A647 binding, 635 nm fluorescence, higher = more signal;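 also: score merges 667 nm feature emission with signal to noise over triplicate slides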
# [17] = target: Luciferin 4-monooxygenase (Photinus pyralis) (UniProt P08659); test: inhibition of purified Photinus pyralis luciferase – biochemical, luminescence, purified enzyme, 2006 set, primary screen (AID 1141); settings: purified firefly luciferase, SteadyGlo luminescence, 30 min; higher = more signal, called active from +8 up or from −8 down;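 also: cell-free assay with purified firefly luciferase at 100 ng per well in PBS; test concentration not given here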
# Chain of Luciferin 4-monooxygenase (Photinus pyralis) (P08659 whole entry, looked up): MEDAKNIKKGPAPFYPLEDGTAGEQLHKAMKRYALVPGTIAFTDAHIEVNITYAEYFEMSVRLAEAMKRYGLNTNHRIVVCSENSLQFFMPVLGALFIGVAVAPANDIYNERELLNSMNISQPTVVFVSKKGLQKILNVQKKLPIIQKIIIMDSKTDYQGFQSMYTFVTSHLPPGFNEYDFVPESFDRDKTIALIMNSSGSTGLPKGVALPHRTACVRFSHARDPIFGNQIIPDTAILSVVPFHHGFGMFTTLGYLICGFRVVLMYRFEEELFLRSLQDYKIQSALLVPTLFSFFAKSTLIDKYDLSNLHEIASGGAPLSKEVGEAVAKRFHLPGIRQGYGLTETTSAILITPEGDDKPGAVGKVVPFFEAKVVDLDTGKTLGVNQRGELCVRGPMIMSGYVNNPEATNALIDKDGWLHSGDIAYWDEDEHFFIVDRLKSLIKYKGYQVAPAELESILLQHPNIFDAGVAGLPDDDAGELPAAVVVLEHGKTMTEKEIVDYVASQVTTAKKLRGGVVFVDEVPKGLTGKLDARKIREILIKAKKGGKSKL
# Chain of Fibroblast growth factor 2 (Homo sapiens) (P09038 whole entry, looked up): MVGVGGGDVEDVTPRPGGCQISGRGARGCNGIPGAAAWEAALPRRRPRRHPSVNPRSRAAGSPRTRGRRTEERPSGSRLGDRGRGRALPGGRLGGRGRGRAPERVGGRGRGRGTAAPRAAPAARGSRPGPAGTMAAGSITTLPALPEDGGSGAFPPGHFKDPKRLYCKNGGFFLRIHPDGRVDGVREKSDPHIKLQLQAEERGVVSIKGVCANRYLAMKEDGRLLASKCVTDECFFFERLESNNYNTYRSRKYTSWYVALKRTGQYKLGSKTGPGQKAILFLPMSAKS
# Chain of Albumin (Bos taurus) (P02769 whole entry, looked up): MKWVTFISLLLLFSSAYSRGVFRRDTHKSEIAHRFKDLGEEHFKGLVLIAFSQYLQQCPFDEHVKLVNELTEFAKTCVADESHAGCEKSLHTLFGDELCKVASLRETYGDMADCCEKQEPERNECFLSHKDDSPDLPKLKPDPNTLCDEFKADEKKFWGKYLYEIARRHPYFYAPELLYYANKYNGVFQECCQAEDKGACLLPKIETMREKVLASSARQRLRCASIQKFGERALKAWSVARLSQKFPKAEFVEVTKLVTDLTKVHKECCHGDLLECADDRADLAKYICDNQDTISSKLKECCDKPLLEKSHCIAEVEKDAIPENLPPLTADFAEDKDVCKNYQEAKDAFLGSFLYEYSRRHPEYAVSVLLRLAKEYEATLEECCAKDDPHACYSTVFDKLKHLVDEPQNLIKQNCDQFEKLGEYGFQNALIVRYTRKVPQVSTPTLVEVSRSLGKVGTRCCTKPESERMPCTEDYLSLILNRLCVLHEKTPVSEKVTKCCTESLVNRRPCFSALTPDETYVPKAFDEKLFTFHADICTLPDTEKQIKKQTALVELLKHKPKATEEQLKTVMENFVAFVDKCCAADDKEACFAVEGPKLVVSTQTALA
# Chain of Follistatin (Homo sapiens) (P19883 whole entry, looked up): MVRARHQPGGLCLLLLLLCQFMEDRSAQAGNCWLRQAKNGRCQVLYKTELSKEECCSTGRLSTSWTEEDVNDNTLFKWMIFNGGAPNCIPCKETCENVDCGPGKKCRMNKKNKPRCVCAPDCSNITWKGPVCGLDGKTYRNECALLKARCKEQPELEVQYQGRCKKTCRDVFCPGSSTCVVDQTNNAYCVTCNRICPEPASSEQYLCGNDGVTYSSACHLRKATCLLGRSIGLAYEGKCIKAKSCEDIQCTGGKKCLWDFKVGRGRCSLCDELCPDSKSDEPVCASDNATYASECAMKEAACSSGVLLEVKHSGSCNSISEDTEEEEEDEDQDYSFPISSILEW
# Chain of Focal adhesion kinase 1 (Homo sapiens) (Q05397 whole entry, looked up): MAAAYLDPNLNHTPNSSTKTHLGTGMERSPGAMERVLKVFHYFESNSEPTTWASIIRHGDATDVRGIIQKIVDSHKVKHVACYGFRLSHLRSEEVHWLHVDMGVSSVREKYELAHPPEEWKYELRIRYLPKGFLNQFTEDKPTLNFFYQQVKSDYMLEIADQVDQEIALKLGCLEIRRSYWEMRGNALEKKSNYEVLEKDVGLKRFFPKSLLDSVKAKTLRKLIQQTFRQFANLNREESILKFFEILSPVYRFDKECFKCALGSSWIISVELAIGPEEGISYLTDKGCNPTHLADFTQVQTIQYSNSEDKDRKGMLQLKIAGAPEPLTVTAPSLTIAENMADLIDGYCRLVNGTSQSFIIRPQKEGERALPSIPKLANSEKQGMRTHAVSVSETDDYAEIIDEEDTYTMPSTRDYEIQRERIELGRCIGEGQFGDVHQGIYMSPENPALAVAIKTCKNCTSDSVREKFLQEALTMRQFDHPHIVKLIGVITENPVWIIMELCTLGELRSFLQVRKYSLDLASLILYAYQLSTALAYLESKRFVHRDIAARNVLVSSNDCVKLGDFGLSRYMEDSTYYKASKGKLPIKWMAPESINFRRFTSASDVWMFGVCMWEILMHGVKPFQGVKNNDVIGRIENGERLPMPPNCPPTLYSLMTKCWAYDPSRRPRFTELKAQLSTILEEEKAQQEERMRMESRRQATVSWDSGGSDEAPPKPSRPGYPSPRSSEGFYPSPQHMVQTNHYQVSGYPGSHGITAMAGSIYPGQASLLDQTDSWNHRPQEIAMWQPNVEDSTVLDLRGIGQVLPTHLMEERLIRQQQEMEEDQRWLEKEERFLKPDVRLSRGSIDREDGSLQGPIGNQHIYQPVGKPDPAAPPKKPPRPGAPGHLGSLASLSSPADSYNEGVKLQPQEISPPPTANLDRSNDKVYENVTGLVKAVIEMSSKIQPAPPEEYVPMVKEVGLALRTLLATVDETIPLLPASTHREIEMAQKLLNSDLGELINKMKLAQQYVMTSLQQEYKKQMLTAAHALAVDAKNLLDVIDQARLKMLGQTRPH
# Chain of Concanavalin-A (Canavalia ensiformis) (P02866 whole entry, looked up): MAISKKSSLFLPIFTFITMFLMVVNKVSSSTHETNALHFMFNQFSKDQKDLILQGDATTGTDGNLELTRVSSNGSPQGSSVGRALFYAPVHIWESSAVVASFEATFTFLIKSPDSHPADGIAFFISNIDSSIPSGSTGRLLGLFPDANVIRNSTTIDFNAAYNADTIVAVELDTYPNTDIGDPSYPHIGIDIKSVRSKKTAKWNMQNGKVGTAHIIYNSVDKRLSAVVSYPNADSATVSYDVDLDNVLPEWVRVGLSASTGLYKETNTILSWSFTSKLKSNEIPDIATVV
Compound,composite z-score (Albumin (Bos taurus)),composite Z-score [1],composite z-score [2],composite z-score [3],composite z-score [4],composite z-score [5],composite z-score [6],composite z-score (Sam68 (KHDRBS1)),composite z-score [7],composite z-score [8],composite z-score [9],composite z-score [10],composite z-score [11],composite z-score [12],composite z-score [13],composite z-score [14],z-score [15],composite z-score (Lefty1),composite z-score [16],z-score [17]
COC(=O)C1=CC(c2ccc(CO)cc2)=CC(C2CC2)N(Cc2cc3c(cc2Br)OCO3)C=C1C(=O)OC (stereo not given),0.861,2.69 (inactive),0.448,0.165,0.814,2.82,1.24,1.31,0.0562,1.19,2.85,1.19,0.833,0.879,0.62,0.907,0.835,0.413,1.06,-0.817 (inactive)
C=CC[C@H](O)c1ccc(O)c(F)c1,-0.394,0.404 (inactive),-0.849,-0.157,0.828,-0.268,-0.0732,-1.45,-2.24,-1.09,-0.234,-1.35,-0.677,-2.61,-1.28,-0.975,0.414,-0.618,-0.318,-0.857 (inactive)
C=C(COC)/C(=C/C[C@@H](OC(=O)c1ccncc1)c1ccccc1OCCO)c1cnc2ccccc2c1,0.57,0.341 (inactive),0.265,-0.0762,0.962,0.562,0.475,1.3,1.38,1.22,1.27,1.17,0.276,0.848,1.47,1.6,1.5,1.56,1.39,-1.17 (inactive)
CC(=O)NCCCC[C@@H]1NC(=O)[C@H]2C[C@@H](C(=O)NCCCCCN)[C@@H](c3ccc(O)cc3)N2C1=O,0.675,0.0898 (inactive),-0.0677,-0.0706,0.413,1.1,-0.15,1.21,0.851,0.966,2.49,1.21,0.948,0.653,1.12,1.13,-0.109,0.944,0.773,0.148 (inactive)
COc1ccc([Si](C)(C)[C@H]2[C@H](CC(=O)N3CCC[C@H]3CO)O[C@@]3(C(=O)N(C)c4c(Br)cc(C)cc43)[C@@H]2C)cc1,0.824,3.93 (inactive),0.189,0.503,0.81,2.52,0.548,1.3,1.38,1.19,1.15,1.22,1.44,0.74,1.59,1.86,-0.0282,1.43,1.59,0.395 (inactive)
COc1ccc(C(=O)Nc2cccc(CN3C(=O)[C@]4(O[C@H](CC(=O)N(CCO)Cc5ccccc5)[C@@H]([Si](C)(C)c5ccc(OC)cc5)[C@@H]4C)c4ccccc43)c2)cc1,-0.211,0.264 (inactive),0.0141,-0.046,0.325,1.51,-0.0351,0.775,0.972,0.762,0.699,1.07,0.116,0.334,0.959,1.15,-0.0253,0.565,0.596,-0.881 (inactive)
